Laboratory results as given in PMC11062922 (Nature Chemical Biology, 2023).
Where two headings read alike, the source gives them in different places.

Key:
Set-up in all cases: species or system human, MV4-11 + K-562 + COLO205 + SK-N-BE2 + OVCAR-8
CDC42 = conditions: read-out: apparent Kd, n = 1
PIK3CB = conditions: read-out: apparent Kd; compound concentrations:100 nM and 1000 nM (sheet 'Samples'); n = 1
RAB5C = conditions: read-out: apparent Kd; compound concentrations:100 nM and 1000 nM (sheet 'Samples'); n = 1
MDN1 = conditions: read-out: apparent Kd; compound concentrations: 100 nM and 1000 nM (sheet 'Samples'), CATDS: 0.33246338126543201; n = 1
RIOK2 = conditions: read-out: apparent Kd, compound concentrations: 100 nM and 1000 nM (sheet 'Samples'), n = 1
CDK16 = conditions: read-out: apparent Kd, n = 1
CDK17 = conditions: read-out: apparent Kd, n = 1
CDK9 = conditions: read-out: apparent Kd, n = 1
CDKL5 = conditions: read-out: apparent Kd, n = 1
DYRK1A = conditions: read-out: apparent Kd; compound concentrations: 100 nM and 1000 nM (sheet 'Samples'), CATDS: 8.3758685626984103E-2; n = 1
GSK3A = conditions: read-out: apparent Kd, n = 1
GSK3B = conditions: read-out: apparent Kd, n = 1
SMG1 = conditions: read-out: apparent Kd; compound concentrations: 100 nM and 1000 nM (sheet 'Samples'), CATDS: 7.6423635677126206E-2; n = 1
CDK6 = conditions: read-out: apparent Kd; compound concentrations:100 nM and 1000 nM (sheet 'Samples'); n = 1
CDK7 = conditions: read-out: apparent Kd; compound concentrations:100 nM and 1000 nM (sheet 'Samples'); n = 1
EPHB2 = conditions: read-out: apparent Kd; compound concentrations:100 nM and 1000 nM (sheet 'Samples'); n = 1
ERCC2 = conditions: read-out: apparent Kd; compound concentrations:100 nM and 1000 nM (sheet 'Samples'); n = 1
FER = conditions: read-out: apparent Kd; compound concentrations:100 nM and 1000 nM (sheet 'Samples'); n = 1
ICK = conditions: read-out: apparent Kd, n = 1
MAPK7 = conditions: read-out: apparent Kd; compound concentrations:100 nM and 1000 nM (sheet 'Samples'); n = 1
NQO2 = conditions: read-out: apparent Kd, n = 1
PDGFRB = conditions: read-out: apparent Kd; compound concentrations:100 nM and 1000 nM (sheet 'Samples'); n = 1
TNK1 = conditions: read-out: apparent Kd, n = 1
TNK2 = conditions: read-out: apparent Kd; compound concentrations:100 nM and 1000 nM (sheet 'Samples'); n = 1
CLK1 = conditions: read-out: apparent Kd, compound concentrations: 100 nM and 1000 nM (sheet 'Samples'), n = 1
CLK4 = conditions: read-out: apparent Kd, compound concentrations: 100 nM and 1000 nM (sheet 'Samples'), n = 1
COX5A = conditions: read-out: apparent Kd; compound concentrations: 100 nM and 1000 nM (sheet 'Samples'), CATDS: 4.3023154041585097E-2; n = 1
CSNK1D = conditions: read-out: apparent Kd, compound concentrations: 100 nM and 1000 nM (sheet 'Samples'), n = 1
CSNK1E = conditions: read-out: apparent Kd, compound concentrations: 100 nM and 1000 nM (sheet 'Samples'), n = 1
EIF2AK1 = conditions: read-out: apparent Kd; compound concentrations: 100 nM and 1000 nM (sheet 'Samples'), CATDS: 4.9510201878617897E-2; n = 1
GAK = conditions: read-out: apparent Kd, compound concentrations: 100 nM and 1000 nM (sheet 'Samples'), n = 1
IGF1R = conditions: read-out: apparent Kd; compound concentrations: 100 nM and 1000 nM (sheet 'Samples'), CATDS: 4.75175381268634E-2; n = 1
INSR = conditions: read-out: apparent Kd; compound concentrations: 100 nM and 1000 nM (sheet 'Samples'), CATDS: 6.6437205793840798E-2; n = 1
MAPK10 = conditions: read-out: apparent Kd; compound concentrations: 100 nM and 1000 nM (sheet 'Samples'), CATDS: 0.17405984899870899; n = 1
MAPK8 = conditions: read-out: apparent Kd; compound concentrations: 100 nM and 1000 nM (sheet 'Samples'), CATDS: 0.110364514010045; n = 1
MAPK9 = conditions: read-out: apparent Kd; compound concentrations: 100 nM and 1000 nM (sheet 'Samples'), CATDS: 6.3911773548267894E-2; n = 1
PSMC4 = conditions: read-out: apparent Kd; compound concentrations: 100 nM and 1000 nM (sheet 'Samples'), CATDS: 4.1025682332982399E-2; n = 1
PTK2B = conditions: read-out: apparent Kd; compound concentrations: 100 nM and 1000 nM (sheet 'Samples'), CATDS: 7.7838120070478606E-2; n = 1
TTK = conditions: read-out: apparent Kd; compound concentrations: 100 nM and 1000 nM (sheet 'Samples'), CATDS: 5.00246606430578E-2; n = 1
CSNK1A1 = conditions: read-out: apparent Kd, compound concentrations: 100 nM and 1000 nM (sheet 'Samples'), n = 1
FLT3 = conditions: read-out: apparent Kd; compound concentrations: 100 nM and 1000 nM (sheet 'Samples'), CATDS: 0.12792168712312599; n = 1
CDK10 = conditions: read-out: apparent Kd; compound concentrations: 100 nM and 1000 nM (sheet 'Samples'), CATDS: 0.11960358808183499; n = 1
HSPE1 = conditions: read-out: apparent Kd; compound concentrations: 100 nM and 1000 nM (sheet 'Samples'), CATDS: 0.54374623342004202; n = 1
PKM = conditions: read-out: apparent Kd; compound concentrations: 100 nM and 1000 nM (sheet 'Samples'), CATDS: 0.11750793600078301; n = 1
CDC7 = conditions: read-out: apparent Kd; compound concentrations: 100 nM and 1000 nM (sheet 'Samples'), CATDS: 8.1877579079801296E-2; n = 1
ILK = conditions: read-out: apparent Kd; compound concentrations: 100 nM and 1000 nM (sheet 'Samples'), CATDS: 8.2547383277030401E-2; n = 1
NQO1 = conditions: read-out: apparent Kd; compound concentrations: 100 nM and 1000 nM (sheet 'Samples'), CATDS: 9.0275127229000399E-2; n = 1
TP53RK = conditions: read-out: apparent Kd; compound concentrations: 100 nM and 1000 nM (sheet 'Samples'), CATDS: 7.7480450425825395E-2; n = 1
[1] = compound concentrations:100 nM and 1000 nM (sheet 'Samples')

`O=c1cc(N2CCOCC2)nc2n(Cc3cccc(C(F)(F)F)c3)ccn12` [GSK2297543A] gave a potency estimated from few doses (CDC42; [1]) of 1400 nM, a potency estimated from few doses (PIK3CB) of 274 nM and a potency estimated from few doses (RAB5C) of 976 nM.

`Cn1cc(C2=C(c3cccc4ccccc34)C(=O)NC2=O)c2ccccc21` [RO0317253-000] gave a potency estimated from few doses (CDC42; compound concentrations: 100 nM and 1000 nM (sheet 'Samples'), CATDS: 0.310592027425942) of 2180 nM, a potency estimated from few doses (MDN1) of 1890 nM and a potency estimated from few doses (RIOK2; CATDS: 0.36068630579871103) of 1620 nM.

Work on `CCN1CCC(C(=O)Nc2n[nH]c3nnc(-c4cccc(F)c4F)cc23)CC1.Cl` [SB-686709-A] yielded a potency estimated from few doses (CDK16; compound concentrations: 100 nM and 1000 nM (sheet 'Samples'), CATDS: 0.11637141533409) of 199 nM, a potency estimated from few doses (CDK17; compound concentrations: 100 nM and 1000 nM (sheet 'Samples'), CATDS: 0.129072520880324) of 132 nM and a potency estimated from few doses (CDK9; compound concentrations: 100 nM and 1000 nM (sheet 'Samples'), CATDS: 8.2181630461084801E-2) of 1050 nM. The potency estimated from few doses (CDKL5; compound concentrations: 100 nM and 1000 nM (sheet 'Samples'), CATDS: 0.15820279930109701) was 60.5 nM, the potency estimated from few doses (DYRK1A) was 937 nM and the potency estimated from few doses (GSK3A; compound concentrations: 100 nM and 1000 nM (sheet 'Samples'), CATDS: 0.64867635498298803) was 0.589 nM. The potency estimated from few doses (GSK3B; compound concentrations: 100 nM and 1000 nM (sheet 'Samples'), CATDS: 0.38395769159981902) was 1.75 nM and the potency estimated from few doses (SMG1) was 1680 nM.

`CN1CCC(C(=O)Nc2n[nH]c3nc(-c4ccc(O)cc4)c(Br)cc23)CC1.O=C(O)/C=C\C(=O)O` [SB-732881-H] gave a potency estimated from few doses (CDK16; [1]) of 531 nM, a potency estimated from few doses (CDK17; [1]) of 459 nM and a potency estimated from few doses (CDK6) of 786 nM. For the same compound, the potency estimated from few doses (CDK7) was 732 nM, the potency estimated from few doses (CDK9; [1]) was 234 nM and the potency estimated from few doses (CDKL5; [1]) was 21 nM. For the same compound, the potency estimated from few doses (EPHB2) was 1100 nM, the potency estimated from few doses (ERCC2) was 985 nM and the potency estimated from few doses (FER) was 1270 nM. For the same compound, the potency estimated from few doses (GSK3A; [1]) was 2.51 nM, the potency estimated from few doses (GSK3B; [1]) was 8.66 nM and the potency estimated from few doses (ICK; [1]) was 1160 nM. It also gave a potency estimated from few doses (MAPK7) of 1760 nM, a potency estimated from few doses (NQO2; [1]) of 1590 nM and a potency estimated from few doses (PDGFRB) of 1730 nM. The potency estimated from few doses (TNK1; [1]) was 744 nM and the potency estimated from few doses (TNK2) was 964 nM.

For `CCCN1CCCC(c2ccc(Nc3nc(Nc4cc(F)ccc4C(N)=O)c4cc[nH]c4n3)c(OC)c2)C1` (stereo not drawn) [GSK1173862A], the potency estimated from few doses (CDC42; compound concentrations: 100 nM and 1000 nM (sheet 'Samples'), CATDS: 4.3032630224219597E-2) was 1230 nM, the potency estimated from few doses (CLK1; CATDS: 4.7124029654616303E-2) was 927 nM and the potency estimated from few doses (CLK4; CATDS: 4.6212544182609797E-2) was 982 nM. It also gave a potency estimated from few doses (COX5A) of 1230 nM, a potency estimated from few doses (CSNK1D; CATDS: 4.2260690384559901E-2) of 1310 nM and a potency estimated from few doses (CSNK1E; CATDS: 3.6484131745227702E-2) of 2340 nM. The potency estimated from few doses (EIF2AK1) was 805 nM, the potency estimated from few doses (GAK; CATDS: 0.41748311116987502) was 17.6 nM and the potency estimated from few doses (IGF1R) was 905 nM. The potency estimated from few doses (INSR) was 391 nM, the potency estimated from few doses (MAPK10) was 65.2 nM and the potency estimated from few doses (MAPK8) was 143 nM. It also gave a potency estimated from few doses (MAPK9) of 427 nM, a potency estimated from few doses (NQO2; compound concentrations: 100 nM and 1000 nM (sheet 'Samples'), CATDS: 4.0166930587455497E-2) of 1570 nM and a potency estimated from few doses (PSMC4) of 1450 nM. It also gave a potency estimated from few doses (PTK2B) of 280 nM, a potency estimated from few doses (TNK1; compound concentrations: 100 nM and 1000 nM (sheet 'Samples'), CATDS: 8.1062749446302901E-2) of 257 nM and a potency estimated from few doses (TTK) of 783 nM.

Compound `CCc1nn2ncccc2c1-c1ccnc(NC2CC2)n1` [GW683768X] has a potency estimated from few doses (CDC42; compound concentrations: 100 nM and 1000 nM (sheet 'Samples'), CATDS: 0.112066673449154) of 1390 nM, a potency estimated from few doses (CSNK1A1; CATDS: 0.11767767323313399) of 1200 nM and a potency estimated from few doses (CSNK1D; CATDS: 0.430543569866988) of 95.2 nM. It also gave a potency estimated from few doses (CSNK1E; CATDS: 0.24847771886196199) of 230 nM, a potency estimated from few doses (FLT3) of 948 nM and a potency estimated from few doses (GAK; CATDS: 0.12375475758879401) of 1040 nM. It also gave a potency estimated from few doses (RIOK2; CATDS: 0.107134967231821) of 1610 nM.

In the case of `Cn1cc(C2=C(c3cccnc3)C(=O)NC2=O)c2ccccc21` [RO0317886-000], the potency estimated from few doses (CDK10) is reported as 1080 nM, the potency estimated from few doses (GSK3A; compound concentrations: 100 nM and 1000 nM (sheet 'Samples'), CATDS: 0.212149107920546) is reported as 213 nM and the potency estimated from few doses (GSK3B; compound concentrations: 100 nM and 1000 nM (sheet 'Samples'), CATDS: 0.208029225896153) is reported as 222 nM. For the same compound, the potency estimated from few doses (HSPE1) was 39.3 nM, the potency estimated from few doses (ICK; compound concentrations: 100 nM and 1000 nM (sheet 'Samples'), CATDS: 0.128713258557627) was 825 nM and the potency estimated from few doses (PKM) was 1160 nM.

Work on `CCc1c(C)nc2sc3c(N)ncnc3c2c1C` [RO4493944-000] yielded a potency estimated from few doses (CDC7) of 1870 nM, a potency estimated from few doses (CLK1; CATDS: 0.173131615518303) of 453 nM and a potency estimated from few doses (CLK4; CATDS: 0.128777290310437) of 724 nM. The potency estimated from few doses (CSNK1A1; CATDS: 0.113796385521925) was 903 nM, the potency estimated from few doses (CSNK1D; CATDS: 0.110842785331434) was 949 nM and the potency estimated from few doses (CSNK1E; CATDS: 9.8087772288550895E-2) was 1220 nM. It also gave a potency estimated from few doses (ILK) of 1830 nM, a potency estimated from few doses (NQO1) of 1460 nM and a potency estimated from few doses (RIOK2; CATDS: 9.8590158992526697E-2) of 1200 nM. It also gave a potency estimated from few doses (TP53RK) of 2190 nM.
